The results in this text go back to PubChem BioAssay (EPA / NIEHS).

What all share (conditions): mRNA level, 48 h; actives raise or lower the signal
Read-out in assay [1]: Peroxisomal acyl-coenzyme A oxidase 1 (ACOX1) gene, ACOX1 (gene 51)
In words: LTEA_HepaRG_ACOX1: Life Technologies and Expression Analysis (LTEA) Assay for Peroxisomal acyl-coenzyme A oxidase 1 (ACOX1) gene using HepaRG (AID 2283467). The essentials: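 Human HepaRG hepatic cultures, 48 h treatment with test chemicals up to 100 uM. ACOX1 expression read by qRT-PCR relative to 0.5% DMSO vehicle.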

Read-out in assay [2]: Alkaline Phosphatase, Placental (ALPP) gene, ALPP (gene 250)
In words: LTEA_HepaRG_ALPP: Life Technologies and Expression Analysis (LTEA) Assay for Alkaline Phosphatase, Placental (ALPP) gene using HepaRG (AID 2283468). The essentials:
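Expression of ALPP was quantified by qRT-PCR against three housekeeping genes in human HepaRG cultures treated for 48 h with an eight-point concentration series up to 100 uM. Activity in either direction was fitted relative to 0.5% DMSO.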

Read-out in assay [3]: Bcl-2 (BAD) gene, BAD (gene 572)
Put plainly: LTEA_HepaRG_BAD: Life Technologies and Expression Analysis (LTEA) Assay for Bcl-2 (BAD) gene using HepaRG (AID 2283469). An outline of the steps: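 Activity values reflect up- or down-regulation of BAD mRNA in human HepaRG hepatic cells treated 48 h in serum-free medium, with eight-point half-log dosing capped at 100 uM and 0.5% DMSO vehicle.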

Read-out in assay [4]: Bcl-2 (BAX) gene, BAX (gene 581)
Put plainly: LTEA_HepaRG_BAX: Life Technologies and Expression Analysis (LTEA) Assay for Bcl-2 (BAX) gene using HepaRG (AID 2283470). An outline of the steps:
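qRT-PCR read-out of BAX mRNA, normalized to three housekeeping genes, after 48 h chemical exposure of human HepaRG cells in serum-free induction medium; eight-point half-log series, top 100 uM, 0.5% DMSO vehicle; bidirectional fit versus DMSO.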

Read-out in assay [5]: adenosine kinase (ADK) gene, ADK (gene 132)
In words: LTEA_HepaRG_ADK: Life Technologies and Expression Analysis (LTEA) Assay for adenosine kinase (ADK) gene using HepaRG (AID 2283471). An outline of the steps: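 Differentiated HepaRG cells dosed 48 h in serum-free induction medium, 0.5% DMSO vehicle, eight half-log concentrations from 100 uM, in duplicate. ADK mRNA by TaqMan qRT-PCR normalised to ACTB, GAPDH, POLR2A; bidirectional fit versus DMSO.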

Read-out in assay [6]: Alpha-fetoprotein (AFP) gene, AFP (gene 174)
Put plainly: LTEA_HepaRG_AFP: Life Technologies and Expression Analysis (LTEA) Assay for Alpha-fetoprotein (AFP) gene using HepaRG (AID 2283472).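 For AC50: AFP transcript by TaqMan qRT-PCR normalized to ACTB GAPDH and POLR2A.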 An outline of the steps: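 qRT-PCR (Fluidigm TaqMan) readout of AFP transcript, normalized to three housekeeping genes, fitted bidirectionally against 0.5% DMSO baseline. HepaRG cells received chemicals for 48 h in serum-free induction medium, top concentration 100 uM, half-log steps.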

Read-out in the next assay: BCL2L11 (gene 10018)
Put plainly: LTEA_HepaRG_BCL2L11: Life Technologies and Expression Analysis (LTEA) Assay for Bcl-2 (BCL2L11) gene using HepaRG (AID 2283473). The essentials: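 Cells were plated, cultured 48 h, switched to serum-free induction medium, then dosed in duplicate for 48 h at eight half-log concentrations up to 100 uM. Lysates underwent RNA isolation and TaqMan qRT-PCR; gain or loss versus DMSO was fitted.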

Read-out in assay [7]: Apolipoprotein A-V (APOA5) gene, APOA5 (gene 116519)
Put plainly: LTEA_HepaRG_APOA5: Life Technologies and Expression Analysis (LTEA) Assay for Apolipoprotein A-V (APOA5) gene using HepaRG (AID 2283474). The essentials: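 Human liver HepaRG cells are treated 48 h with test chemicals (100 uM top, half-log dilutions, 0.5% DMSO). APOA5 mRNA induction or loss is measured by qRT-PCR relative to vehicle.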

Read-out in assay [8]: Apoptosis regulator Bcl-2 (Homo sapiens) (UniProt P10415)
Put plainly: LTEA_HepaRG_BCL2: Life Technologies and Expression Analysis (LTEA) Assay for Bcl-2 gene using HepaRG (AID 2283475). The essentials:
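qRT-PCR read-out (Fluidigm TaqMan) of BCL2 transcript, normalised to three housekeeping genes, after 48 h chemical exposure of HepaRG cells; 8-point half-log series, top 100 uM, 0.5% DMSO vehicle. Gain or loss of signal fitted relative to DMSO baseline.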

Read-out in assay [9]: Bcl-2 (BID) gene, BID (gene 637)
Put plainly: LTEA_HepaRG_BID: Life Technologies and Expression Analysis (LTEA) Assay for Bcl-2 (BID) gene using HepaRG (AID 2283476). The essentials:
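HepaRG, 48 h exposure, 8-pt half-log series, top 100 uM, 0.5% DMSO vehicle, duplicates. Readout: BID mRNA by TaqMan qRT-PCR; housekeeping-normalized; bidirectional curve fit vs DMSO baseline.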

Read-out in the next assay: Caspase-3 (Homo sapiens) (UniProt P42574)
Put plainly: LTEA_HepaRG_CASP3: Life Technologies and Expression Analysis (LTEA) Assay for cysteine-aspartic acid protease (CASP3) using HepaRG (AID 2283477). An outline of the steps:
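In HepaRG liver cells dosed for 48 h at up to 100 uM (eight-point, duplicate), CASP3 expression changes are scored by qRT-PCR. Activity is fitted in both directions with 0.5% DMSO as baseline.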

Read-out in assay [10]: Cytochrome P450 (CYP24A1), CYP24A1 (gene 1591)
In words: LTEA_HepaRG_CYP24A1: Life Technologies and Expression Analysis (LTEA) Assay for Cytochrome P450 (CYP24A1) using HepaRG (AID 2283478). An outline of the steps:
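Human liver HepaRG cultures receive each chemical for 48 h across an eight-point half-log series topping at 100 uM in 0.5% DMSO. Induction or suppression of CYP24A1 mRNA is scored relative to vehicle after housekeeping-gene normalization.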

Read-out in assay [11]: cysteine-aspartic acid protease (CASP8), CASP8 (gene 841)
Put plainly: LTEA_HepaRG_CASP8: Life Technologies and Expression Analysis (LTEA) Assay for cysteine-aspartic acid protease (CASP8) using HepaRG (AID 2283480). The essentials:
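Concentration-response in duplicate up to 100 uM (half-log steps, 0.5% DMSO) on differentiated HepaRG cultures for 48 h. Expression change of CASP8 mRNA is determined by TaqMan qRT-PCR with housekeeping-gene normalization.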

Read-out in assay [12]: Cytochrome P450 (CYP2B6), CYP2B6 (gene 1555)
In words: LTEA_HepaRG_CYP2B6: Life Technologies and Expression Analysis (LTEA) Assay for Cytochrome P450 (CYP2B6) using HepaRG (AID 2283481). An outline of the steps: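 Using 48 h treatment of HepaRG cells in serum-free induction medium, concentrations spanned half-log steps from 100 uM in 0.5% DMSO vehicle. CYP2B6 mRNA induction or loss is scored by qRT-PCR against DMSO.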

Read-out in assay [13]: Cytochrome P450 2C19 (Homo sapiens) (UniProt P33261)
In words: LTEA_HepaRG_CYP2C19: Life Technologies and Expression Analysis (LTEA) Assay for CYP2C19 using HepaRG (AID 2283482). The essentials: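 Human HepaRG liver cells received test chemicals for 48 h (highest 100 uM, half-log dilutions in 0.5% DMSO). CYP2C19 mRNA induction or loss is read by multiplexed qRT-PCR and fitted in both directions versus vehicle.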

Read-out in the next assay: CYP2C8 (gene 1558)
Put plainly: LTEA_HepaRG_CYP2C8: Life Technologies and Expression Analysis (LTEA) Assay for CYP2C8 using HepaRG (AID 2283483). The essentials:
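This is a transcriptional endpoint in HepaRG cultures: 48 h exposure, highest concentration 100 uM. CYP2C8 mRNA is quantified by TaqMan qRT-PCR.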

Read-out in the next assay: CYP2C9 (gene 1559)
Put plainly: LTEA_HepaRG_CYP2C9: Life Technologies and Expression Analysis (LTEA) Assay for CYP2C9 using HepaRG (AID 2283484). The essentials: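 Eight-point concentration-response (highest 100 uM, half-log dilutions) in HepaRG cells for 48 h; CYP2C9 expression by qRT-PCR normalized to ACTB, GAPDH, POLR2A. Bidirectional fit, DMSO baseline.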

Read-out in another assay: CYP2E1 (gene 1571)
Put plainly: LTEA_HepaRG_CYP2E1: Life Technologies and Expression Analysis (LTEA) Assay for CYP2E1 using HepaRG (AID 2283485). The essentials:
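CYP2E1 transcript was measured by TaqMan qRT-PCR in human HepaRG cultures after 48 h chemical exposure (top 100 uM, half-log steps, 0.5% DMSO vehicle). Housekeeping-gene normalization; gain or loss fitted relative to DMSO baseline.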

Read-out in another assay: CYP4A11 (gene 1579)
In words: LTEA_HepaRG_CYP4A11: Life Technologies and Expression Analysis (LTEA) Assay for CYP4A11 using HepaRG (AID 2283486). An outline of the steps:
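Readout is CYP4A11 mRNA induction or suppression (qRT-PCR, ACTB/GAPDH/POLR2A normalization) in human HepaRG cells after 48 h chemical treatment, concentrations to 100 uM in 0.5% DMSO, fitted bidirectionally against vehicle.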

Read-out in assay [14]: Cytochrome P450 (CYP1A2), CYP1A2 (gene 1544)
In words: LTEA_HepaRG_CYP1A2: Life Technologies and Expression Analysis (LTEA) Assay for Cytochrome P450 (CYP1A2) using HepaRG (AID 2283479).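 Note: TaqMan qRT-PCR transcript level normalized to ACTB GAPDH and POLR2A.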 An outline of the steps:
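Assesses CYP1A2 mRNA in human HepaRG liver cells after 48 h chemical exposure at up to 100 uM. Values come from qRT-PCR with bidirectional curve fitting relative to DMSO.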

Calls of active or inactive are those of the source. Rule for the calls: active = hit-call score of the fitted dose curve at least 0.9, where 1 is the maximum; inactive = score below 0.9.

Cytochrome P450 2C19 (Homo sapiens), sequence (P33261 whole entry, looked up): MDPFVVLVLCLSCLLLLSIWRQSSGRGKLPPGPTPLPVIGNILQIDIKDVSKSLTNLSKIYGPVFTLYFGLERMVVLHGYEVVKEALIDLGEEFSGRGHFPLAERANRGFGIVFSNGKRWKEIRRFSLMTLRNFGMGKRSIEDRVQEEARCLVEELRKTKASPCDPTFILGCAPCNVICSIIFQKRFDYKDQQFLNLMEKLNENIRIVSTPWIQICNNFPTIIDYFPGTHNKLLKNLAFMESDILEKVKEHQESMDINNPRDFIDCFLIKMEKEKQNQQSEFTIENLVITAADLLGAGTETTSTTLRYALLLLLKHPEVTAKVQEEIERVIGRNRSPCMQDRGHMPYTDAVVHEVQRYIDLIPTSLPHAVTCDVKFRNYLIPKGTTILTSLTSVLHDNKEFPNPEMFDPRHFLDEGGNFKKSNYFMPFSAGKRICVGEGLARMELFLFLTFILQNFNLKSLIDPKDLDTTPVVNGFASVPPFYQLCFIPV
Apoptosis regulator Bcl-2 (Homo sapiens), sequence (P10415 whole entry, looked up): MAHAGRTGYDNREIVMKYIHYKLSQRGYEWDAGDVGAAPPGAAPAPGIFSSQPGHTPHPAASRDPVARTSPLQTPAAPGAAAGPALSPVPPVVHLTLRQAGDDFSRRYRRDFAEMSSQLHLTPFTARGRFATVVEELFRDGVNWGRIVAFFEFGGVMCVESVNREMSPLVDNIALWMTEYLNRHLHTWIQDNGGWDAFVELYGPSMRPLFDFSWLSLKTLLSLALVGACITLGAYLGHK
Caspase-3 (Homo sapiens), sequence (P42574 whole entry, looked up): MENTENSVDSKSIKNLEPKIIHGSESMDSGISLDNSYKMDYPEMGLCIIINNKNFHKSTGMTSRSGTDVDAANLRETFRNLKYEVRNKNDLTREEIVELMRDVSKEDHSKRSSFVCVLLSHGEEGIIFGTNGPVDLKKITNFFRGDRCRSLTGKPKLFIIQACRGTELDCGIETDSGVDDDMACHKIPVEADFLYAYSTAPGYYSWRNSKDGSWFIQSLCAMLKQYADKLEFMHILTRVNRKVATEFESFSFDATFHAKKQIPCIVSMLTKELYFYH

As for `NCCOCCOCCN`, the result in [1], in [2], in [3], in [4], in assay [5] and in assay [6] was inactive. In addition, the outcome (in the assay with BCL2L11 (gene 10018); in assay [7]; in assay [8]; in assay [9]; in the assay with Caspase-3 (Homo sapiens); in assay [10]) was inactive. Besides, the compound was called inactive (in assay [11]; in [12]; in assay [13]; in the assay with CYP2C8 (gene 1558); with CYP2C9 (gene 1559); with CYP2E1 (gene 1571)). In addition, in the assay with CYP4A11 (gene 1579), the compound was called inactive.

Regarding `CC1=C(C)S(=O)(=O)CCS1(=O)=O`, the compound was classed as inactive (in assay [1]; in assay [2]; in [3]; with BCL2L11 (gene 10018); in [9]; in [10]). Moreover, the compound was classed as inactive (in [11]; with CYP2C8 (gene 1558); in the assay with CYP2E1 (gene 1571)). The AC50 (in general, the concentration giving half of the maximal activity seen) in [4] was 50 µM (active); in assay [5] it was 0.277 µM (active); in assay [6] it was 80.3 µM (active); in [7], 0.187 µM (active); in assay [8], 88.4 µM (active); in the assay with Caspase-3 (Homo sapiens) it was 69.8 µM (active). The AC50 in assay [12] was 89 µM (active); in assay [13] it was 88 µM (active); in the assay with CYP2C9 (gene 1559) it was 87.7 µM (active); in the assay with CYP4A11 (gene 1579), 89.5 µM (active).

For the compound `CN(C)C(=O)NC1(c2ccccc2)CCN(CC[C@@]2(c3ccc(F)c(F)c3)CN(C(=O)c3ccccc3)CCO2)CC1`, the call (in assay [1]; in assay [2]; in assay [3]; in assay [4]; in assay [5]; with BCL2L11 (gene 10018)) was inactive. The outcome (in assay [8]; in assay [9]; in the assay with Caspase-3 (Homo sapiens); in [10]; in [11]; in [12]) was inactive. For the same compound, the result in the assay with CYP2C8 (gene 1558) and with CYP2C9 (gene 1559) was inactive. In addition, the AC50 in assay [6] was 36.8 µM (active); in assay [7], 29.8 µM (active); in [14], 47 µM (active); in [13] it was 2.65 µM (active); with CYP2E1 (gene 1571), 29.6 µM (active); in the assay with CYP4A11 (gene 1579), 47 µM (active).
